Screening results as filed in PubChem BioAssay.
Shh pathway inh: Hedgehog pathway signaling inhibitors, primary screen, luminescence, Shh-LIGHT2 cells, Gli-luciferase; Shh-LIGHT2 Gli-luciferase reporter, 30 h; inhibition, % (concentration not given with the values); actives 2.1% (n = 22,000); AID 2313, 2010;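 active = mean inhibition across valid replicates above about 65%, limit read from the data; inconclusive = mean under the limit, yet half or more replicates past it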;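 also: pathway switched on by Shh-conditioned medium diluted 1 in 25 in low serum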
BJeLR viability: BJeLR cell viability loss, primary screen, luminescence, CellTiterGlo ATP. BJeLR fibroblasts viability, 48 h; HRASV12, hTERT and SV40 LT/ST transformed. viability loss activity score, % (no concentration beside the values). actives 0.64% (n = 30,000); in the data active = viability loss activity score above about 50%; inconclusive = no clear call, values can overlap the other calls; inactive = below about 35%;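 also: higher score means fewer live cells and less ATP luminescence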
Starred values were filed as active, the others as inactive; ? = inconclusive; · = no result given. Many of the other results were omitted from the sample, so hits are more common in it than they were.

SMILES	Shh pathway inh	BJeLR viability
COc1cc(CN(C)C)c(O)c(CN(C)C)c1	·	-1
Clc1ccccc1N=C/C=C1\NN=NC1c1ccc(Br)cc1 (configuration not stated)	-24	6
COc1cc2c(cc1OC)[C@@H]1C(=O)c3ccc4c(c3O[C@@H]1CO2)CCC(C)(C)O4	94*	8
Cc1ccc(-n2nc(C(=O)N3CCCC3)c3c4ccccc4n(C)c3c2=O)cc1	·	0
CC(C)n1c(/C=C/[C@H](O)C[C@H](O)CC(=O)O)c(-c2ccc(F)cc2)c2ccccc21	19	56*
C=C(C(=O)O[C@H]1C/C(C)=C\CC/C(CO)=C\[C@H]2OC(=O)C(=C)[C@H]12)C(O)CO (some centres not stated)	18	-8
C[C@@H]1CCCCO[C@H](CN(C)C(=O)Nc2ccc(C(F)(F)F)cc2)[C@@H](C)CN([C@H](C)CO)C(=O)c2cc(NS(=O)(=O)c3ccc(F)cc3)ccc2O1	31	·
C=C(C)C(=O)O[C@H]1[C@H]2C(=C)C(=O)O[C@@H]2C[C@@H](C)[C@@H]2O[C@@H]2C(=O)[C@](C)(O)[C@@H]1OC(C)=O	85*	32
O=C(Nc1ccccc1)c1cc([N+](=O)[O-])ccc1Cl	22	-3
CC(C)CCNC(=O)C1c2ccccc2C(=O)N(C)C1c1cn(C)c2ccccc12 (configuration not stated)	·	-2
C[C@@H]1CN([C@H](C)CO)C(=O)c2cccc(NC(=O)Nc3ccc(F)cc3)c2O[C@@H]1CN(C)S(=O)(=O)c1ccc(F)cc1	17	-3
COc1ccc2c(c1)O[C@@H]1COc3cc(OC)c(OC)cc3[C@@H]1C2=O	32	17
C[C@@H]1CCCCO[C@@H](CN(C)C(=O)Nc2ccc(C(F)(F)F)cc2)[C@@H](C)CN([C@H](C)CO)C(=O)c2cc(NS(=O)(=O)c3cccs3)ccc2O1	83*	·
CCCNC(=O)c1cc2c(s1)CS(=O)(=O)C2	·	0
O=C(C/C(=C1/CCc2ccccc2C1=O)c1ccccc1)c1ccccc1	103*	-7
C[C@H](CO)N1C[C@H](C)[C@H](CN(C)S(=O)(=O)c2ccc(Cl)cc2)Oc2c(NC(=O)Nc3ccc(F)cc3)cccc2C1=O	117*	5
O=c1oc(-c2ccccc2Br)nc2sc3c(c12)CCC3	·	-1
C=C(C)C(=O)OC1CC(CO)CCC/C(CO)=C\C2OC(=O)C(=C)C21 (configuration not stated)	71*	·
CC1(C)CC[C@]2(C(=O)O[C@@H]3O[C@H](CO)[C@@H](O)[C@H](O)[C@H]3O)CC[C@]3(C)C(=CCC4[C@@]5(C)CC[C@H](O[C@@H]6O[C@H](CO)[C@@H](O)[C@H](O)[C@H]6O)[C@@](C)(CO)C5CC[C@]43C)[C@@H]2C1 (some centres not stated)	-40	-5
CCOC(=O)c1sc(SCCS(=O)(=O)c2ccc(Cl)cc2)c2c1CCCC2=O	16	4
C[C@@H]1CN([C@H](C)CO)C(=O)c2cccc(NC(=O)C3CC3)c2O[C@H]1CN(C)S(=O)(=O)c1cccs1	-16	-9
Cc1cc(Sc2nnc(/N=C/N(C)C)s2)c2ccccc2n1	·	54*
COc1ccc(C(=O)CSc2nc(-c3cccc(C)c3)ns2)cc1	·	-3
CC(C)C[C@@H](/C=C/S(C)(=O)=O)NC(=O)[C@H](CC(C)C)NC(=O)[C@H](CC(C)C)NC(=O)OCc1ccccc1	47	116*
C[C@@H]1CCCCO[C@H](CN(C)C(=O)Nc2ccccc2)[C@@H](C)CN([C@H](C)CO)C(=O)c2cc(NS(=O)(=O)c3cccs3)ccc2O1	-8	·
SMILES	Shh pathway inh	BJeLR viability
C[C@@H]1CN([C@@H](C)CO)C(=O)c2cc(NC(=O)Nc3cccc4ccccc34)ccc2O[C@H]1CN(C)S(=O)(=O)c1cn(C)cn1	-3	0
CN(C)/C=N/c1nnc(N2CCN(c3cccc(Cl)c3)CC2)s1	·	-4
C[C@@H]1CN([C@H](C)CO)C(=O)Cc2cc(NC(=O)CCN3CCOCC3)ccc2O[C@H]1CN(C)Cc1ccc(-c2ccccc2)cc1	15	·
O=C(/C=C/c1ccc2c(c1)OCO2)Nc1ccc(-n2nncc2-c2ccccc2)cc1	·	-2
CC(C)NC(=O)Nc1cccc2c1O[C@@H](CN(C)Cc1ccc(C(F)(F)F)cc1)[C@H](C)CN([C@@H](C)CO)C2=O	-5	0
CCCCc1ccc2nc(NC(=O)OC)[nH]c2c1	41	66*
CC(C)Cc1cnc(CCC(N)=O)c(=O)[nH]1	-30	3
C=CCn1c(=O)c2c(C)c(C)sc2n2c(Nc3ccc(C(=O)OCC)cc3)nnc12	23	-3
C[C@H](CO)N1C[C@H](C)[C@H](CN(C)S(=O)(=O)c2ccc(F)cc2)Oc2c(NC(=O)Nc3ccccc3)cccc2C1=O	100*	-3
CC[N+](C)(CC)Cc1cc2ccccc2c2c1COC2	·	2
CC(=O)N[C@H]1[C@H](O[C@H]2CC[C@@]3(C)C(CC[C@]4(C)C3CC=C3[C@@H]5CC(C)(C)CC[C@]5(C(=O)O)CC[C@]34C)C2(C)C)O[C@H](CO[C@@H]2OC[C@H](O)[C@H](O)[C@H]2O[C@@H]2OC[C@H](O)[C@H](O)[C@H]2O)[C@@H](O)[C@@H]1O (some centres not stated)	109*	7
CN(C1CCCCC1)S(=O)(=O)c1cc(Br)cc2c1N(C(=O)C1CC1)CC2	·	-4
COc1ccccc1C1CC(=O)NC(C)=C1C(=O)OC1CCCC1 (configuration not stated)	·	0
CC(=O)OCC1OC(n2ccc(=O)[nH]c2=O)C(OC(C)=O)C1OC(C)=O (configuration not stated)	0	3
C[C@H]1CN([C@@H](C)CO)C(=O)c2cccc(NC(=O)Nc3ccc(F)cc3)c2O[C@H]1CN(C)S(=O)(=O)c1ccc(F)cc1	83*	-1
CC(=O)[C@@]1(O)CCC2C3CCC4=CC(=O)CC[C@]4(C)C3CC[C@@]21C (some centres not stated)	32	-4
CCOc1ccc(S(=O)(=O)N(CC(=O)NCc2ccccc2)c2ccccc2)cc1	·	11
CC1(C)CC[C@@]2(C(=O)O)C(C1)C1=CCC3[C@@]4(C)CC[C@H](O[C@@H]5O[C@H](C(=O)O)[C@@H](O[C@@H]6OC[C@@H](O)[C@H](O)[C@H]6O)[C@H](O)[C@H]5O)C(C)(C)C4CC[C@@]3(C)[C@]1(C)C[C@H]2O (some centres not stated)	2	·
COC(=O)C1=C(C)N(Cc2ccccc2)C(=O)NC1c1ccccc1F (configuration not stated)	·	4
COC(=O)Nc1nc2ccc(-c3n[nH]c(=O)c4ccccc34)cc2[nH]1	-16	17
CCOC(=O)N1CCN(C(=O)C(NC(=O)c2ccc(C34CC5CC(CC(C5)C3)C4)cc2)C(C)C)CC1 (configuration not stated)	·	3
CNC(=O)Cn1ncc2c(C)n(Cc3ccccc3)c(C)c2c1=O	·	-3
CC1CC(=O)c2c(ccc3c2C(=O)c2c(O[C@@H]4O[C@@H](C)[C@H](O)[C@@H](O)[C@H]4O)cccc2C3=O)C1 (some centres not stated)	3	5
O=c1cc(N2CCOCC2)oc2c(-c3ccccc3)cccc12	71*	5
COC(=O)c1[nH]c2c(c1C)C(=O)CC(c1ccccc1)C2 (configuration not stated)	·	60*
SMILES	Shh pathway inh	BJeLR viability
CC(C)CCNCc1c(C(=O)O)n(Cc2ccccc2)c2ccccc12	·	-1
CC1(C)CC[C@]2(C(=O)O)CC[C@]3(C)C(=CCC4[C@@]5(C)CC[C@H](O[C@@H]6O[C@H](CO)[C@@H](O)[C@H](O)[C@H]6O)[C@@](C)(CO)C5CC[C@]43C)[C@@H]2C1 (some centres not stated)	88*	·
O=C(CSc1nc2ccccc2c(=O)n1CC1CCCO1)Nc1cccc(C(F)(F)F)c1 (configuration not stated)	·	0
O=C(c1ccc(F)cc1)C1CCN(CCn2c(=O)[nH]c3ccccc3c2=O)CC1	17	-3
Cc1ccc(C(=O)Cn2c(C)csc2=Nc2ccccc2)cc1	·	2
Cc1ccc(S(=O)(=O)N(C)C[C@@H]2Oc3c(NC(=O)Nc4ccccc4)cccc3C(=O)N([C@@H](C)CO)C[C@@H]2C)cc1	107*	4
Cc1ccc2[nH]cc(CCNC(=O)c3ccccc3)c2c1	·	5
CC(=O)O[C@H]1C(=O)[C@@]2(C)C([C@H](OC(=O)c3ccccc3)[C@]3(O)C[C@H](OC(=O)[C@H](O)[C@@H](NC(=O)c4ccccc4)c4ccccc4)C(C)=C1C3(C)C)[C@]1(OC(C)=O)CO[C@@H]1C[C@@H]2O (some centres not stated)	-43	50*
